Screens as filed in PubChem BioAssay.
Hits are enriched below; roughly 4.3% of the tested compounds scored in any of these assays.
Bead autofluor = counter-screen for toxin protease inhibitors: compound fluorescence. compound autofluorescence counterscreen, microsphere flow cytometry; stronger effect = higher value. fluorescence intensity (no concentration beside the values). actives 3.1% (n = 360,000). AID 624483; in the data active = fluorescence intensity above about 16000; inconclusive = no clear call, values can overlap the other calls
Anthrax LF inh2 = anthrax lethal factor protease inhibition; P15917; multiplex microsphere protease cleavage assay, LF; inhibition, % at 10 µM; actives 0.12% (n = 360,000); note: plate controls were buffer without enzyme for full effect and enzyme alone for no effect
PfHsp40 yeast = compounds rescuing yeast from Plasmodium falciparum HSP40 toxicity. S. cerevisiae expressing PfHsp40, growth rescue, ATP luminescence. growth rescue, % at 12.5 µM. actives 0.68% (n = 340,000). AID 504582; in the data active = growth rescue above about 28%, passing the limit was not always enough; inconclusive = no clear call, values can overlap the other calls;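 note: yeast W303a lacking pdr1 and pdr3 grown in galactose medium; growth measured after three days at 30 °C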
BoNT A protease = BoNT A light chain protease inhibition. multiplex microsphere protease substrate cleavage, flow cytometry. inhibition, % at 10 µM. actives 0.17% (n = 360,000). AID 588499; note: plate controls were buffer without enzyme for full effect and enzyme alone for no effect
BoNT-F LC inh = BoNT F light chain protease inhibition; Multiplex microsphere protease cleavage assay, flow cytometry; inhibition, % at 10 µM; actives 0.22% (n = 360,000); AID 588497; in the data active = inhibition above about 35%, passing the limit was not always enough; inconclusive = no clear call, values can overlap the other calls; note: plate controls were buffer without enzyme for full effect and enzyme alone for no effect
MazEF act = increases E. coli MazEF RNase cleavage of RNA. P0AE70. FAM/BHQ RNA-DNA oligo cleavage fluorescence, 5 h. activation, % at 20 µM. actives 0.32% (n = 350,000). AID 504720; in the data active = activation above about 50%
* marks the source's active call; other numbers are inactive results; ? = inconclusive; / = no result given; ! = a repeat was not active. Cut-off read from the data, not from the text of the source, unless noted: active = inhibition above about 30%; inconclusive = no clear call, values can overlap the other calls; inactive = below that.

SMILES	Bead autofluor	Anthrax LF inh2	PfHsp40 yeast	BoNT A protease	BoNT-F LC inh	MazEF act
CCOC(=O)c1cc(OC(=O)c2ccccc2Br)n(-c2ccccc2)n1	10633	-2	10	0	-6	-20
O=C1NC(=O)C(=Cc2ccccc2OCCOc2ccc([N+](=O)[O-])cc2)C(=O)N1	3701	-12	45*	0	0	-15
CCOc1ccccc1NC(=O)/C(C#N)=C/c1cccnc1	6005	0	-1	-3	-4	-1
O=C1CC(Nc2ccc(N3CCOCC3)cc2)C(=O)N1Cc1ccccc1 (stereo not drawn)	22615*	-3	1	-2	-8	-2
CCCCOc1ccc(C(=O)NNC(=S)NC(=O)CC)cc1	2906	-1	61*	-2	-17	2
O=c1[nH]c(CSc2nnc(-c3ccccc3)n2C2CCCCC2)nc2ccccc12	22043*	0	0	3	3	-10
CC(=O)c1ccc(Sc2ccccc2)cc1	22491*	0	0	2	4	-3
CCC(C)(C)C1CCC2(CC1)NC(=O)N(CC(=O)N(C)CCOc1ccc(Cl)cc1)C2=O (stereo not drawn)	5697	2	-3	0	-10	-5
O=C(CN1CCC(NC(=O)C2CCCCC2)CC1)Nc1ccccc1	2921	-5	0	-1	-13	3
CCC(=O)NC(c1cc(Cl)c2cccnc2c1O)C(C)C (stereo not drawn)	4091	0	247*	0	-2	10
Cc1ccc(C)c(NC(=O)C2CC(Cl)=CCC2C(=O)O)c1 (stereo not drawn)	7777	-3	0	0	4	3
COc1ccc(NC(=O)C(CC(=O)O)Cc2ccc(Br)cc2)cc1 (stereo not drawn)	3959	16	0	-3	?	6
Cc1cccc(NC(=O)CN2CCN(C(=O)CN3C(=O)NC4(CCCCC4C)C3=O)CC2)c1C (stereo not drawn)	3902	2	0	-1	2	7
O=C(CC(NS(=O)(=O)c1ccc(Cl)cc1)c1ccco1)NCc1ccco1 (stereo not drawn)	4031	-3	1	-2	-20	-4
O=C1CSc2ccc(C(=O)NCCC3=CCCCC3)cc2N1	23017*	-1	-1	?	2	0
COc1ccccc1NC(=O)CSc1nc(C)c2c(c1C#N)CCCC2	23495*	-1	0	-2	-2	-14
N=c1c(S(=O)(=O)c2ccccc2)cc2c(=O)n3ccccc3nc2n1CCCN1CCOCC1	3900	-8	1	1	0	28
O=C(NC1CCN(C(=O)Nc2ccc(F)cc2)CC1)c1ccc(F)cc1	5199	0	0	0	-2	7
CON=C1CCN(c2ncc(C(F)(F)F)cc2Cl)CC1	19907*	1	0	?	1	-8
O=c1oc2ccccc2cc1-c1nc2c(s1)CCc1ccccc1-2	3123	27	0	64*	18	-16
CCOc1ccc(CCNC(=O)CS(=O)Cc2nc(-c3ccccc3C)oc2C)cc1OCC (stereo not drawn)	20576*	-18	0	-49	-98	4
CCc1c(C)sc(NC(=O)c2cc(C)on2)c1C#N	6711	-4	0	2	11	-9
CCOc1c(C)cc(-c2ncccc2O)cc1C	22538*!	-2	0	-1	-4	-3
O=S(=O)(c1ccc2c(c1)OCCO2)N1CCC(c2nc3ccc(Cl)cc3[nH]2)CC1	15046	3	3	4	4	5
Cc1cc(NC(=O)/C(C#N)=C/c2ccc(-c3ccc(SC(F)F)cc3)o2)n(-c2ccccc2)n1	2727	0	-1	0	-1	405*
SMILES	Bead autofluor	Anthrax LF inh2	PfHsp40 yeast	BoNT A protease	BoNT-F LC inh	MazEF act
C=C(C)C1CC=C(C)C(=NNC(=O)c2ccncc2)C1 (stereo not drawn)	4028	3	0	-1	-4	11
Oc1cc(-n2cccn2)c(O)cc1-n1cccn1	3669	-5	2	-2	-11	-12
C=C(C)C1CC=C(C)/C(=N/NC(=O)CNc2ccc(OCC)cc2)C1 (stereo not drawn)	21006*	-13	-1	?	0	14
COc1ccc(CCn2c(C3CCCCC3)nc3c(c(=O)c4ccccc4n3C)c2=O)cc1OC	6124	5	104*	0	9	13
COC(=O)c1sccc1NC(=O)c1csc(C)c1	16143*	-2	0	0	1	-2
CC(NC(=O)c1ccc(Br)cc1)c1ccccc1 (stereo not drawn)	2520	2	11	0	-2	6
CCCCCCOC(=O)C(C#N)c1nc2ccccc2nc1N1CCN(C)CC1 (stereo not drawn)	8819	25	0	4	2	9
c1ccc(CSc2nnc(Cc3ccccc3)o2)cc1	4186	-4	0	0	2	1
CC(Oc1ccc(Cl)cc1)C(=O)NNC(=S)NC(=O)c1ccco1 (stereo not drawn)	10751	-4	68*	-2	1	7
Cc1ccc(C)c(NC(=S)NNC(=O)c2csc3c2CCCC3)c1	16276*	0	42*	0	1	-1
O=C(c1ccc(Cl)cc1)N1CCC(=O)N(C(CO)Cc2ccccc2)CC1 (stereo not drawn)	2959	7	-1	0	0	4
c1coc(Cn2c(SCc3nc4ccccc4[nH]3)nnc2-c2cccs2)c1	18667*	1	3	2	3	1
O=C1NC(=O)[C@]2(Cc3ccccc3N3CCN(c4ccccc4)CC32)C(=O)N1c1ccccc1 (stereo partly drawn)	24028*	-3	0	-2	-5	7
COC(=O)N(C)C[C@@H]1OCc2cnnn2CCCC(=O)N([C@H](C)CO)C[C@@H]1C	3510	-3	/	0	1	3
CCO[C@H]1OC(C(=O)O)=C[C@@H](c2coc3ccccc3c2=O)[C@@H]1CCCO	3538	7	0	-1	1	2
O=c1c(O)c(-c2ccc(O)cc2)oc2cc(O)cc(O)c12	3941	-2	0	1	-31	7
O=C(c1cccc(Br)c1)N1CCN(S(=O)(=O)N2CCCCCC2)CC1	4412	1	-2	1	-4	1
CCCCN1CCCCC1(C)C(=O)NCc1cccc(OC)c1 (stereo not drawn)	4410	8	/	0	-8	/
COc1cccc(C(=O)n2cnnc2N)c1OC	19978*	-2	0	2	1	-5
COc1cc(CN2CCN(S(=O)(=O)c3ccccc3)CC2)cc(OC)c1OC	3506	-9	1	1	?	9
Cc1nn(C(C)C(=O)NNC(=S)Nc2ccc(F)cc2)c(C)c1[N+](=O)[O-] (stereo not drawn)	24064*	-1	1	-2	-1	3
COc1ccc(-c2oc3c(c2C#CC2(O)CCCCC2)C(OC(C)=O)CCC3)cc1 (stereo not drawn)	6244	-10	/	0	-3	/
Cc1ccc(S(=O)(=O)N2CCN(C(=O)CSc3ccccn3)CC2)c(C)c1	6463	0	0	-3	2	-16
O=C(Oc1coc(CSc2nnc(NC(=O)C3CC3)s2)cc1=O)c1ccccc1	2569	1	0	63*	0	1
COc1ccccc1NC(=O)CN(C)S(=O)(=O)c1cc(C)ccc1OC	16552*	1	0	0	2	-1
N#C/C(=C/c1ccc(-c2ccc(S(N)(=O)=O)cc2)o1)C(=O)Nc1ccccc1	2461	1	-1	0	-6	101*
COC(=O)c1cccc(C23CC4(C2)[C@H](CN(Cc2cccnc2)[C@@H]4c2ccccc2)C3c2ccc(C(F)(F)F)cc2)c1 (stereo partly drawn)	/	/	/	/	/	-6
